Laboratory results from PubChem BioAssay (NCI).
Values joined by “and” are separate entries in the source; they are usually repeats but may differ in a detail not shown here. Equal entries are not always repeated. This is part of a sample that, as a whole, favours compounds with a hit. Of some 83,000 tested, about 20% had one in any assay.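 Cells were grown in 96-well plates and exposed to the test compound at a single concentration for 48 hours; results are reported as percent growth, with values below 10 considered active.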 Unmarked numbers belong to inactive results. Active and inactive are the calls of the source.

tested on: NCI-H322M lung; assay: NCI-60 one-dose screen, 48 h (100 = growth as untreated, 0 = no growth, -100 = all killed); conditions: 10 µM
Procedure: Growth inhibition of the NCI-H322M human Non-Small Cell Lung tumor cell line is measured as a screen for anti-cancer activity. Cells are grown in 96 well plates and exposed to the test compound for 48 hours. Compounds are tested at a single concentration, which is 10^-5 M for most compounds. The reported endpoint is percent growth (GI% or GIPRCNT), where numbers from 0 - 100% represent growth inhibition, and numbers from -100% - 0 represent cell death. For example, a value of 40 represents 60% growth inhibition. A value of 0 means no net growth occurred over the course of the experiment. A value of -40 indicates 40% of cells at the beginning of the experiment died by the end of the experiment. A value of -100 means all cells are dead at the end of the experiment.
NCI-60 Human Tumor Cell Lines Screen was performed using the standard one-dose NCI protocol, which is described in more detail at https://dtp.cancer.gov/discovery_development/nci-60/default.htm.
Compounds with GIPRCNT values below 10 were considered active. Activity score was based on GIPRCNT using the following formula: […]
Score is 0 for GIPRCNT values of 100 or above, 50 for GIPRCNT values of 0, and 100 for GIPRCNT values of -100.

Row | Structure (SMILES) | growth
1 | O=C(O)CCCc1ccc(N(CCCl)CCCl)cc1 | 98.7% and 112%

same assay, conditions: 10 µM unless noted

Row | Structure (SMILES) | growth
2 | O=[N+]([O-])c1cc(Cl)c(Cl)c([N+](=O)[O-])c1Cl | 123%
3 | O=S(OO)c1cc(Cl)c(O)c(Cl)c1 (stereo not given) | 97.7%
4 | O=C(O)C(O)c1ccc(Cl)cc1 (stereo not given) | 101% and 118%
5 | C[C@]12CCC(=O)C[C@@H]1CC[C@@H]1[C@@H]2CC[C@]2(C)[C@@H](OC(=O)N(CCCl)N=O)CC[C@@H]12 | 49.3%
6 | CCOC(=O)c1cncn1C(C)c1ccccc1 (stereo not given) | 101%
7 | Clc1ccc(COC(Cn2ccnc2)c2ccc(Cl)cc2Cl)c(Cl)c1 (stereo not given) | 94.1% and 85.6%
8 | CCCC(C)SP(=S)(SC(C)CCC)SC(C)CCC (stereo not given) | 101%
9 | Nc1ccc2c(c1)Cc1cc(N)ccc1-2 | 90%
10 | COc1ccc2c(c1)c(-c1nc(-c3cn(C)c4ncccc34)cs1)cn2CCCCN1CCOCC1 | 65.9%
11 | O=C(O)c1cc([N+](=O)[O-])cc([N+](=O)[O-])c1 | 105%
12 | CN(C)c1ccc([N+](=O)[O-])c([N+](=O)[O-])c1 | 111% and 101%
13 | COC(=O)CCP(CCC(=O)OC)c1ccccc1 | 107%
14 | CC(C)COC(=O)Cc1ccccc1 | 104%
15 | ClCc1ccc(Cl)c(Cl)c1 | 98.3%
16 | ClC1OC(Cl)(Cl)C(Cl)(Cl)OC1(Cl)Cl (stereo not given) | 100%
17 | CC[C@H](C)[C@H](NC(=O)[C@H]1CCCCN1C)C(=O)N(C)[C@H](C(=O)NC12CC(C(=O)N[C@@H](Cc3ccccc3)C[C@H](C)C(=O)OC)(C1)C2)C(C)C | 91.9%
18 | Cc1cc(NC(=O)NCCCOc2ccc(N3C(N)=NC(N)=NC3(C)C)cc2Cl)ccc1S(=O)(=O)F | 54.2%
19 | NC(=O)Oc1cc(OC(N)=O)cc(N(CCCl)CCCl)c1 | 111%
20 | O=c1[nH]c(=O)[nH]c(=O)[nH]1 | 104%

Row | Structure (SMILES) | growth
21 | CC(=O)Nc1nc2c(s1)C1=CC[C@H]3[C@@H]4CC[C@H](OC(C)=O)[C@@]4(C)CC[C@@H]3[C@@]1(C)CC2 | 75.2%
22 | CCOC(=O)P(=O)(OCC)OCC | 82.6%
23 | O=Cc1cn(Cc2ccccc2)c2ccccc12 | 86%
24 | Oc1ccccc1C=NCCN=Cc1ccccc1O.[Fe] | 111%
25 | C=C[Se]CC(=O)/C=C/c1ccccc1 | 6% (active)
26 | C[C@]12CCc3sc(Nc4ccc(OC(F)(F)F)cc4)nc3C1=CC[C@@H]1[C@@H]2CC[C@]2(C)C(=O)CC[C@@H]12 | 77.3%
27 | CC1=CC(=O)CCC12CCOC2=O (stereo not given) | 96.4%
28 | CC1(C)C2CCC1(CS(=O)(=O)O)C(=O)C2 (stereo not given) | 90.2% and 99.1%
29 | O=[N+]([O-])c1ccc(P(=O)(O)O)cc1 | 101%
30 | CO/N=C1\CC[C@]2(C)[C@H]3CC[C@]4(C)C(=O)CC[C@H]4[C@@H]3C[C@@H]3SC(N)=N[C@@]32C1 | 105%
31 | CCN1C(=O)NC(=O)C(C)(N2C(=O)c3c(F)c(F)c(F)c(F)c3C2=O)C1=O (stereo not given) | 96.7%
32 | N#CCc1ccc(CC#N)cc1 | 107%
33 | C[C@]12CC[C@@H](OC(=O)N(CCCl)N=O)C[C@@H]1CC[C@@H]1[C@@H]2CC[C@]2(C)C(=O)CC[C@@H]12 | 57.5%
34 | COC12CC3C4=CCOC5CC(=O)N6c7ccccc7C1(CCN2C4)C6C53 (stereo not given) | 109%
35 | Oc1ccccc1C=NCCN=Cc1ccccc1O | 97.5%
36 | CCCCCCCCCCCCCCCCCCn1cc[n+](C)c1 | 5.3% (active) and 6.16% (active)
37 | O=NN1CCCCC1 | 128%
38 | CCOC(=O)C1C(C=C(C)C)C1(C)C (stereo not given) | 140%
39 | CCCCOCCOP(=O)(OCCOCCCC)OCCOCCCC | 120%

same assay, conditions: 75 µM

Row | Structure (SMILES) | growth [%]
40 | O=C(O)CCCc1ccc(N(CCCl)CCCl)cc1 | 91.9
